Results: PubChem BioAssay (EPA / NIEHS)
Where “and” joins values, the source holds several entries; their conditions need not be identical. Equal values may be shown once. Records with an inconclusive call do not appear. Calls of active or inactive are those of the source. Rule for the calls: active = hit-call score of the fitted dose curve at least 0.9, where 1 is the maximum; inconclusive = response in the unintended direction; inactive = score below 0.9.

These compounds were tested on NCBI gene 100848466 (assay: NVS_NR_bPR: NovaScreen (NVS) Nuclear Receptor Binding Assay for bovine Progextron Receptor (PR) (AID 2283343);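 for AC50: actives lower bound radioligand signal below DMSO meaning displacement of the label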).
Experimental: NVS_NR_bPR is a biochemical, single-readout assay that uses extracted gene-proteins from Bovine uterine membranes in a tissue-based cell-free assay. Measurements were taken 18 hours after chemical dosing in a 96-well plate.NVS_NR_bPR is one of one assay component(s) measured or calculated from the NVS_NR_bPR assay. It is designed to make measurements of radioligand binding, a form of binding reporter, as detected with scintillation counting signals by Lysate-based radiodetection technology.Data from the assay component NVS_NR_bPR was analyzed into 1 assay endpoint. This assay endpoint, NVS_NR_bPR, was analyzed in the positive analysis fitting direction relative to DMSO as the negative control and baseline of activity. Using a type of binding reporter, loss-of-signal activity can be used to understand changes in the binding as they relate to the gene PGR. Furthermore, this assay endpoint can be referred to as a primary readout, because the performed assay has only produced 1 assay endpoint. To generalize the intended target to other relatable targets, this assay endpoint is annotated to the nuclear receptor intended target family, where the subfamily is steroidal.
Binding assays used specific radioligands (tritiated, iodinated) with non-radioactive competitive displacement ligands in agonist or antagonist protocols (as indicated) and various reference compounds and inhibitors to titrate specific binding to receptors and transporters. Most enzyme assays (CYPs, kinases, phosphatases, proteases, HDACs) used recombinant protein and specific substrates (fluorescence mostly, some colorimetric and radioactive) and inhibitors, followed by a biochemical separation of substrate and product. All assays for the biochemical HTS were initially run in duplicate at a single concentration (10 uM for CYP450 assays and 25 uM for all others). […] Each assay was run with positive and negative controls, and concurrent controls on every plate. The follow-up (secondary) screen tested active chemical-pairs in concentration series, as well as a few additional assays not tested in the primary screen, some selected negative inactives, and several cases re-run in the concentration series for confirmatory purposes.
In the case of `Cc1nn(C)c(Oc2ccccc2)c1C=NOCc1ccc(C(=O)OC(C)(C)C)cc1`, the AC50 is reported as 11 µM (active). `Oc1ccc(C(c2ccc(O)cc2)C(Cl)(Cl)Cl)cc1` was tested, and the AC50 was 3.6 µM (active). In the case of `O=C(c1ccc(O)cc1O)c1ccc(O)cc1O`, the AC50 is reported as 16.4 µM (active). In the case of `CC(=O)[C@H]1CC[C@H]2[C@@H]3CCC4=CC(=O)CC[C@]4(C)[C@H]3CC[C@]12C`, the AC50 is reported as 0.00229 µM (active). `CC1(C)C(C=C(Cl)Cl)C1C(=O)OCc1cccc(Oc2ccccc2)c1` (stereo not drawn) was tested, and the outcome was “inactive”. For `CCCN(CCC)C(=O)SCC`, the outcome was “inactive”. In the case of `C=CCOC(Cn1ccnc1)c1ccc(Cl)cc1Cl` (stereo not drawn), the AC50 is reported as 13 µM (active). `c1ccc(Nc2ccccc2)cc1` was tested, and the outcome was “inactive”. For `CC(=O)S[C@@H]1CC2=CC(=O)CC[C@]2(C)[C@H]2CC[C@@]3(C)[C@@H](CC[C@@]34CCC(=O)O4)[C@H]12`, the AC50 was 1.53 µM (active). For `C[C@]12C[C@H](O)[C@H]3[C@@H](CCC4=CC(=O)CC[C@@]43C)[C@@H]1CC[C@@H]2C(=O)CO`, the AC50 was 0.875 µM (active). With `CCNc1nc(N)nc(Cl)n1` the outcome was “inactive”. `C#C[C@]1(O)CC[C@H]2[C@@H]3CCC4=CC(=O)CC[C@@H]4[C@H]3CC[C@@]21CC` was tested, and the AC50 was 0.00453 µM (active). In the case of `C[C@]12CC[C@@H]3c4ccc(O)cc4C[C@@H](CCCCCCCCCS(=O)CCCC(F)(F)C(F)(F)F)[C@H]3[C@@H]1CC[C@@H]2O` (stereo partly drawn), the outcome is reported as “inactive”. For `CC(C)CCCCCCc1ccc(O)cc1`, the outcome was “inactive”. In the case of `CC(C)(c1ccc(O)cc1)c1ccc(O)cc1`, the AC50 is reported as 10.3 µM (active) and 19.7 µM (active) and 14.7 µM (active). `N#CSCSc1nc2ccccc2s1` was tested, and the outcome was “inactive”. With `CCCCC(CC)CN1C(=O)C2C3C=CC(C3)C2C1=O` (stereo not drawn) the outcome was “inactive”. For `CCCCOCCOCCOCc1cc2c(cc1CCC)OCO2`, the outcome was “inactive”.
